Measured values taken from PubChem BioAssay (Tox21).
Inconclusive results are not listed. A number with no mark means an inactive call. The source made the active and inactive calls. Calls come from the whole dose curve; as a rule, active = well fitted activation curve with a large enough effect in the signal ratio in the repeat runs (not every such curve was filed as active); inconclusive = weak or mixed curves; inactive = flat fitted curve, though single readings scatter; the % refers to the signal ratio.

assay: qHTS assay to identify small molecule agonists of the hypoxia (HIF-1) signaling pathway (AID 1224846); details: HRE-bla ME-180 cells, beta-lactamase ratio, 17 h; series mostly up to 76.8 µM; activation: at the top concentration
Excerpt: U.S. Tox21 Program National Center for Advancing Translational Sciences [NCATS] NIH Chemical Genomics Center [NCGC] U.S. Environmental Protection Agency [EPA] National Institutes of Environmental Health Sciences [NIEHS] National Toxicology Program [NTP] U.S. Food and Drug Administration [FDA] Tox21 Assay Overview: Hypoxia-inducible factor-1 (HIF-1) is the major hypoxia-regulated transcription factor that controls cellular responses to low oxygen concentration. HIF-1 is composed of two subunits: hypoxia responsive HIF-1-alpha and constitutively expressed HIF-1-beta, which is also known as aryl hydrocarbon receptor nuclear translocator. During hypoxic conditions, HIF-1-alpha heterodimerizes with HIF-1-beta and translocates into the nucleus where the HIF-1 complex binds to the hypoxia-response element (HRE) and activates expression of target genes such as VEGF (vascular endothelial growth factor). The HIF-1 pathway is essential to normal growth and development, and is involved in the pathophysiology of cancer, inflammation, and ischemia. Using a beta-lactamase reporter-gene under control of the hypoxia response element, a cell-based assay [CellSensor(TM) HRE-bla ME-180 from Life Technologies, Carlsbad, CA] was used to measure hypoxia-induced signaling. Tox21 10K library compounds were measured for their ability to induce the reporter gene activity.
Tox21 Assay Protocol Summary: HRE-bla ME-180 cells were dispensed at 2,000 cells per well in 6 uL of assay medium containing 0.5% dialyzed FBS into black wall/clear-bottom 1536-well plates using a Multidrop Combi (Thermo Scientific, Waltham, MA) dispenser. After the assay plates were incubated at 37C and 5% CO2 for 5 hrs, 23 nL of compounds dissolved in DMSO, positive controls or DMSO only was transferred to each well of the assay plate using a Pintool station (Kalypsys, San Diego, CA). The assay plates were incubated at 37C and 5% CO2 for 17 hrs. One uL of LiveBLAzerTM B/G FRET substrate (CCF4-AM) (Life Technologies) was added to each well using a Flying Reagent Dispenser (Aurora Discovery, San Diego, CA).
% is set by controls: 0 for no effect and ±100 for the full control effect.

Row | Structure (SMILES) | activation | outcome
1 | C=CCOC(=O)/C=C\C(=O)OCC=C | 0.871% | –
2 | CC(=O)N(c1onc(C)c1C)S(=O)(=O)c1ccc(N)cc1 | -0.659% [at 35.5 µM] | –
3 | CCOC(=O)c1ccccc1OC | -0.449% | –
4 | CC(C)(CCl)c1ccccc1 | 0.0605% | –
5 | C=CC(C)=CCC=C(C)C | -0.632% | –
6 | CCCOC(=O)c1ccc(C(=O)OCCC)nc1 | -0.496% | –
7 | CCn1nc(C)c2c1C(=O)NCC(c1ccc(O)cc1)=N2 | -0.166% | –
8 | CCCCC(=O)O[C@]1(C(=O)CO)[C@@H](C)C[C@H]2[C@@H]3CCC4=CC(=O)C=C[C@]4(C)[C@@]3(F)[C@@H](O)C[C@@]21C | -1.23% | –
9 | CC(=O)Nc1ccc(N)cc1 | -1.01% | –
10 | CC(=O)CC(c1ccc([N+](=O)[O-])cc1)c1c(O)c2ccccc2oc1=O (stereo not given) | 0.218% [at 35.5 µM] | –
11 | Cc1ccc(S(=O)(=O)NC2CCCCC2)cc1 | 0.613% | –
12 | c1ccc(COCc2ccccc2)cc1 | -0.0431% | –
13 | COC(=O)[C@@H]1CC2=CC(=O)CC[C@]2(C)[C@@]23O[C@@H]2C[C@@]2(C)[C@@H](CC[C@@]24CCC(=O)O4)[C@H]13 | 0.146% [at 35.5 µM] | –
14 | Fc1c(F)c(F)c(Br)c(F)c1F | -0.594% | –
15 | COc1cc2c(N3CCN(C(=O)Nc4ccc(OC(C)C)cc4)CC3)ncnc2cc1OCCCN1CCCCC1 | -1.1% [at 35.5 µM] | –
16 | C=CC(=C)CCCC(C)(C)OC(C)=O | -0.183% | –
17 | CCCCC(=O)O[C@]1(C(=O)CO)CC[C@H]2[C@@H]3CCC4=CC(=O)CC[C@]4(C)[C@H]3[C@@H](O)C[C@@]21C | -0.882% [at 35.5 µM] | –
18 | C=CC(C)(O)CCCC(C)CCCC(C)CCCC(C)C (stereo not given) | 1.04% | –
19 | C[C@]12CCC(=O)C=C1C=C[C@@H]1[C@@H]2CC[C@@]2(C)[C@H]1CC[C@@]21CCC(=O)O1 | -0.58% [at 35.5 µM] | –
20 | CO[Si](C)(OC)OC | -0.282% | –

Row | Structure (SMILES) | activation | outcome
21 | CC(=O)OCC(=O)[C@@]12OC(C)(C)O[C@@H]1C[C@H]1[C@@H]3C[C@H](F)C4=CC(=O)C=C[C@]4(C)[C@@]3(F)[C@@H](O)C[C@@]12C | -1.25% [at 35.5 µM] | –
22 | Cc1cc(OI)c(C(C)C)cc1-c1cc(C(C)C)c(OI)cc1C | 2.31% [at 35.5 µM] | –
23 | CC(C)=CC=O | 0.165% | –
24 | NC(=O)Cn1c(=O)cc(CCN2CCN(c3nccc4sccc34)CC2)c2ccc(F)cc21 | -0.616% | –
25 | Cc1ccc(/C=N/n2c(-c3ccccc3)csc2=S)cc1 | 2.18% [at 35.5 µM] | –
26 | CC1(C)C2=CCCC(C)(C)[C@]23CC[C@H]1C3 | -0.652% | –
27 | CC(C)(O)c1ccccc1CC[C@@H](SCC1(CC(=O)O)CC1)c1cccc(/C=C/c2ccc3ccc(Cl)cc3n2)c1 | 4.93% [at 35.5 µM] | –
28 | Oc1cc(O)c(Cl)cc1Cl | -0.628% | –
29 | CC(C)(C)C(=O)C(Oc1ccc(Cl)cc1)n1ccnc1 (stereo not given) | 0.924% [at 35.5 µM] | –
30 | CNC(=O)N(c1ccccc1)c1ccccc1 | -0.547% | –
31 | O=C(O)c1snc(Cl)c1Cl | -1.12% | –
32 | Cc1ccnc2ccccc12 | -1.36% | –
33 | CN1Cc2cc(C(=O)N3CCC(C4CCNCC4)CC3)ccc2N[C@@H](CC(=O)O)C1=O | -0.924% [at 35.5 µM] | –
34 | Cc1oc(C)c(C(=O)Nc2ccccc2)c1C | 0.534% | –
35 | CCCCCCCCSCCO | 0.301% | –
36 | CCC(=O)OC/C=C/c1ccccc1 | – | inactive
37 | CC1=C(C=O)C(C)(C)CCC1 | -1.67% | –
38 | O=C(O)c1ccccc1NCCc1ccccc1 | -0.512% [at 35.5 µM] | –
39 | Cc1cc(O)c(C(C)C)cc1Cl | – | inactive
40 | CC(C)C(=O)O | -1.03% | –
